# Data from PubChem BioAssay AID1645838 (ICCB-Longwood Screening Facility, Harvard Medical School, 2021).
# Where “and” joins values, the source holds several entries; their conditions need not be identical. Equal values may be shown once. In all, about 2,000 compounds went through this assay and about 100 (5%) were called active. This is one part of a sample in which actives are shown more often than they occur. Cut-off read from the data, not from the text of the source: active = z-score above about 2; inactive = the rest. Some compounds were tested as several samples or in several runs, with calls that do not always agree.
# Assay: modulators of mitochondrial supercomplex assembly, cell-based, luminescence, Hoechst nuclei count (AID 1645838);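 note: control cybrid cells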;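 for z-score: higher means more mitochondrial supercomplex formation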
# Conditions: Cells, luminescence/Hoechst cell count ratio, supercomplex reporter; for z-score: stronger effect = higher value; for cell count: measured here: cell number, Hoechst nuclei count
# [1] = library stock concentration (final well concentration not given) 80 uM
# [2] = library stock concentration (final well concentration not given) 400 uM
# [3] = library stock concentration (final well concentration not given) 46 uM
# [4] = library stock concentration (final well concentration not given) 278 uM
# [5] = library stock concentration (final well concentration not given) 1.67 mM
# [6] = library stock concentration (final well concentration not given) 10 mM
# [7] = library stock concentration (final well concentration not given) 2 mM
smiles,measurement,setting,value
CCCCC[C@H](O)/C=C/[C@@H]1[C@H](CCCCCCC(=O)O)[C@@H](O)C[C@H]1O,z-score,,0.0726 (inactive)
same,cell count,,4940
CCN(CC)c1ccc(C2=C(Cl)C(=O)c3ncccc3C2=O)cc1,z-score,,-0.697 (inactive)
same,cell count,,3780
c1ccc2c(Oc3nc(Nc4ccc(N5CCOCC5)cc4)c4ncn(C5CCCCC5)c4n3)cccc2c1,z-score,,-0.437 (inactive)
same,cell count,,5560
c1nc2nc(Nc3ccc(N4CCOCC4)cc3)nc(NC3CCCCC3)c2[nH]1,outcome,library stock 2 mM,inactive; censored for cell count
same,outcome,library stock 10 mM,inactive; censored for cell count
same,z-score,[1],-0.0131 (inactive)
same,z-score,[2],1.19 (inactive)
same,cell count,[1],4690
same,cell count,[2],2200
Cc1cc(N2CCOCC2)ccc1Nc1nc(NC2CCCCC2)c2[nH]cnc2n1,z-score,[3],-0.914 (inactive)
same,z-score,[4],-0.363 (inactive)
same,z-score,[5],3.33 (active)
same,z-score,[6],3.68 (active)
same,cell count,[3],7450
same,cell count,[4],5730
same,cell count,[5],2040
same,cell count,[6],2130
NC(N)=NN=Cc1ccc(Cl)c(Cl)c1,z-score,[1],-0.108 (inactive)
same,z-score,[2],0.196 (inactive)
same,z-score,[7],-0.953 (inactive)
same,z-score,[6],-0.658 (inactive)
same,cell count,[1],5310
same,cell count,[2],4750
same,cell count,[7],4910
same,cell count,[6],4260
CCCCC[C@H](O)/C=C/[C@H]1[C@H](O)CC(=O)[C@@H]1CCCCCCC(=O)NCCO,z-score,,0.115 (inactive)
same,cell count,,5420
NC1=NC(=O)/C(=C/c2ccc(O)cc2)S1,z-score,,0.333 (inactive)
same,cell count,,5020
CCCCCCCC/C=C\CCCCCCCC(=O)OCC(O)COP(=O)(O)O (centres undefined),z-score,,-0.58 (inactive)
same,cell count,,5650
O=C(O)CCC/C=C\C[C@@H]1[C@@H](/C=C/[C@@H](O)COc2cccc(C(F)(F)F)c2)[C@H](O)C[C@@H]1O,z-score,,-0.654 (inactive)
same,cell count,,5730
Cc1ccc(COC(=O)N2CCC(CNc3ncccn3)C(F)C2)cc1 (centres undefined),z-score,[1],-0.136 (inactive)
same,z-score,[2],0.087 (inactive)
same,z-score,[7],-0.148 (inactive)
same,z-score,[6],-0.243 (inactive)
same,cell count,[1],5400
same,cell count,[2],5130
same,cell count,[7],5140
same,cell count,[6],5210
O=C(O)c1ccc(-c2c[nH]c3ncc(-c4ccccc4)cc23)cc1C1CCCC1,z-score,[3],-0.226 (inactive)
same,z-score,[4],-0.179 (inactive)
same,z-score,[5],-0.154 (inactive)
same,z-score,[6],2.58 (active)
same,cell count,[3],6280
same,cell count,[4],6090
same,cell count,[5],5580
same,cell count,[6],1970
CCCS(=O)(=O)Nc1ccc(F)c(C(=O)c2c[nH]c3ncc(-c4ccc(Cl)cc4)cc23)c1F,z-score,[1],-0.652 (inactive) and -0.181 (inactive)
same,z-score,[2],-0.587 (inactive) and -0.185 (inactive)
same,z-score,[7],-0.572 (inactive) and -0.608 (inactive)
same,z-score,[6],0.969 (inactive) and -0.885 (inactive)
same,cell count,[1],4780 and 6010
same,cell count,[2],4780 and 5900
same,cell count,[7],4410 and 5850
same,cell count,[6],2140 and 5020
Cn1cc(C=C2C(=O)Nc3cccnc32)c2ccccc21,z-score,[1],-0.136 (inactive)
same,z-score,[2],-0.0135 (inactive)
same,z-score,[7],-0.221 (inactive)
same,z-score,[6],-0.519 (inactive)
same,cell count,[1],5300
same,cell count,[2],5320
same,cell count,[7],5410
same,cell count,[6],4520
Cn1c(SCC(=O)N2CCCC2C(=O)Nc2ccccc2-c2ccccc2)nc2ccccc21 (centres undefined),z-score,[1],-0.422 (inactive)
same,z-score,[2],-0.389 (inactive)
same,z-score,[7],-0.142 (inactive)
same,z-score,[6],-0.283 (inactive)
same,cell count,[1],5510
same,cell count,[2],5800
same,cell count,[7],5780
same,cell count,[6],5710
CC(C)CCOc1ccc(NC(=S)Nc2ccc(OCCC(C)C)cc2)cc1,z-score,,-0.0536 (inactive)
same,cell count,,5220
Cc1nc2ccc(-n3ncc(C(=O)c4cc5ccccc5[nH]4)c3N)cc2[nH]1,z-score,[1],-0.114 (inactive)
same,z-score,[2],-0.221 (inactive)
same,z-score,[7],-0.0631 (inactive)
same,z-score,[6],5.29 (active)
same,cell count,[1],5810
same,cell count,[2],5920
same,cell count,[7],5510
same,cell count,[6],3410
CCCCC[C@H](O)/C=C/[C@H]1[C@H](O)CC(=O)[C@@H]1C/C=C\CCCC(=O)OCC(O)CO (some centres undefined),z-score,,0.364 (inactive)
same,cell count,,5190
CCCNC1CCc2nc(N)sc2C1 (centres undefined),z-score,[1],-0.399 (inactive)
same,z-score,[2],-0.375 (inactive)
same,z-score,[7],-0.412 (inactive)
same,z-score,[6],-0.168 (inactive)
same,cell count,[1],6960
same,cell count,[2],6720
same,cell count,[7],6830
same,cell count,[6],6380
CCOc1ccc(S(=O)(=O)N(CC(=O)N=Nc2c(O)[nH]c3ccccc23)c2ccccc2)cc1,outcome,library stock 10 mM,inactive; censored for cell count
same,z-score,[1],0.0734 (inactive)
same,z-score,[2],0.0751 (inactive)
same,z-score,[7],0.419 (inactive)
same,cell count,[1],5190
same,cell count,[2],5160
same,cell count,[7],4350
CC/C=C\C/C=C\C/C=C\C/C=C\CCCCC(=O)OCC,z-score,,-0.596 (inactive)
same,cell count,,5380
Nc1nccc2c1ncn2C1C=C(CO)C(O)C1O (centres undefined),outcome,library stock 10 mM,inactive; censored for cell count
same,z-score,[3],-0.246 (inactive)
same,z-score,[4],0.747 (inactive)
same,z-score,[5],2.95 (active)
same,cell count,[3],5790
same,cell count,[4],4240
same,cell count,[5],1810
CCCCCCCCCCCC(=O)NC[C@]1(C)CCC[C@]2(C)c3ccc(C(C)C)cc3CC[C@@H]12,z-score,,0.0192 (inactive)
same,cell count,,4880
CCCCCCCCCCCCCCCC(=O)OC[C@@H](O)COP(=O)(O)O,z-score,,0.759 (inactive)
same,cell count,,4710
CC(=O)O[C@@]12C[C@@H](C)[C@@]3(O)[C@@H](C=C(CO)C[C@]4(O)C(=O)C(C)=C[C@@H]34)[C@@H]1C2(C)C,z-score,,2.36 (active)
same,cell count,,5140
CCCCC[C@H](O)/C=C/[C@H]1C=CC(=O)[C@@H]1CCCCCCC(=O)O,z-score,,0.664 (inactive)
same,cell count,,4830
Cc1nc(Nc2n[nH]c3c2CN(C(=O)NC(CN(C)C)c2ccccc2)C3(C)C)c2sccc2n1 (centres undefined),outcome,library stock 1.67 mM,inactive; censored for cell count
same,outcome,library stock 10 mM,inactive; censored for cell count
same,z-score,[3],0.353 (inactive)
same,z-score,[4],1.68 (inactive)
same,cell count,[3],4470
same,cell count,[4],2250
Cc1cccc(Nc2nc(-c3ccncc3)cs2)c1,z-score,,-0.555 (inactive)
same,cell count,,5440
Oc1ccc(Nc2nc(-c3ccc(Cl)cc3)cs2)cc1,z-score,,-0.695 (inactive)
same,z-score,[1],0.00338 (inactive)
same,z-score,[2],-0.177 (inactive)
same,z-score,[7],-0.154 (inactive)
same,z-score,[6],1.99 (active)
same,cell count,,4930
same,cell count,[1],5690
same,cell count,[2],5570
same,cell count,[7],5530
same,cell count,[6],2610
COc1cccc(OC)c1-c1ccc(CC(NC(=O)c2c(Cl)cccc2Cl)C(=O)O)cc1 (centres undefined),z-score,[3],-0.0712 (inactive)
same,z-score,[4],-0.126 (inactive)
same,z-score,[5],-0.192 (inactive)
same,z-score,[6],-0.205 (inactive)
same,cell count,[3],5760
same,cell count,[4],5740
same,cell count,[5],5820
same,cell count,[6],5840
CCCCCCCCCCCCCCCC(=O)OC[C@@H](O)COP(=O)([O-])OCC[N+](C)(C)C,outcome,,inactive; censored for cell count
COc1cc(Nc2c(C#N)cnc3cc(OCCCN4CCN(C)CC4)c(OC)cc23)c(Cl)cc1Cl,outcome,library stock 10 mM,inactive; censored for cell count
same,z-score,[3],-0.0511 (inactive)
same,z-score,[4],0.0803 (inactive)
same,z-score,[5],2.12 (active)
same,cell count,[3],5680
same,cell count,[4],5890
same,cell count,[5],3280
COc1cc2ncnc(Nc3ccc(F)c(Cl)c3)c2cc1OCCCN1CCOCC1,z-score,[1],0.183 (inactive)
same,z-score,[2],0.0655 (inactive)
same,z-score,[7],0.641 (inactive)
same,z-score,[6],1.23 (inactive)
same,cell count,[1],5740
same,cell count,[2],5370
same,cell count,[7],5790
same,cell count,[6],4940
COc1cc2c(Oc3ccc4[nH]c(C)cc4c3F)ncnc2cc1OCCCN1CCCC1,z-score,[3],-0.259 (inactive)
same,z-score,[4],-0.207 (inactive)
same,z-score,[5],-0.199 (inactive)
same,z-score,[6],0.419 (inactive)
same,cell count,[3],4900
same,cell count,[4],4920
same,cell count,[5],4790
same,cell count,[6],3820
CC1CN(Cc2ccccc2)CC1c1nc2c(cnn2C2CCOCC2)c(=O)[nH]1 (centres undefined),z-score,[1],-0.245 (inactive)
same,z-score,[2],-0.201 (inactive)
same,z-score,[7],-0.281 (inactive)
same,z-score,[6],-0.05 (inactive)
same,cell count,[1],6480
same,cell count,[2],6460
same,cell count,[7],6500
same,cell count,[6],5630
CCCCCOc1ccccc1C(O)CC#CCCCC(=O)OC (centres undefined),z-score,,-0.738 (inactive)
same,cell count,,4890
COc1cc(C)c(Sc2cnc(NC(=O)c3ccc(CNC(C)C(C)C)cc3)s2)cc1C(=O)N1CCN(C(C)=O)CC1 (centres undefined),outcome,library stock 10 mM,inactive; censored for cell count
same,z-score,[1],-0.488 (inactive)
same,z-score,[2],-0.307 (inactive)
same,z-score,[7],0.194 (inactive)
same,cell count,[1],4600
same,cell count,[2],4380
same,cell count,[7],4120
CC(CSC(=O)c1ccccc1)C(=O)N1CC(Sc2ccccc2)CC1C(=O)O (centres undefined),z-score,[1],-0.846 (inactive)
same,z-score,[2],-0.854 (inactive)
same,z-score,[7],-0.642 (inactive)
same,z-score,[6],-0.914 (inactive)
same,cell count,[1],6770
same,cell count,[2],5990
same,cell count,[7],6700
same,cell count,[6],6110
CCCCC[C@H](O)/C=C/[C@@H]1[C@@H](C/C=C\CCCC(=O)N(CC)CC)[C@@H](O)C[C@H]1O,z-score,,-1.04 (inactive)
same,cell count,,5830
NC(=O)c1noc(C(CCCC2CCCCC2)CC(=O)NO)n1 (centres undefined),z-score,[3],-0.365 (inactive)
same,z-score,[4],-0.421 (inactive)
same,z-score,[5],-0.0342 (inactive)
same,z-score,[6],2.42 (active)
same,cell count,[3],6320
same,cell count,[4],6380
same,cell count,[5],5390
same,cell count,[6],2560
C=C1C(=O)O[C@H](CCCCCCCC)[C@H]1C(=O)O,z-score,,-0.4 (inactive)
same,cell count,,5960
CCCCC/C=C\CCCCCCCCCCCCC(=O)O,z-score,,-0.87 (inactive)
same,cell count,,5480
COc1ccc(CCCOC(Cn2ccnc2)c2ccc(OC)cc2)cc1 (centres undefined),z-score,,0.304 (inactive)
same,cell count,,4930
CN(C)CCCCCCOc1ccc(-n2ccnc2)cc1,z-score,,2.07 (active) and 0.161 (inactive)
same,cell count,,4900 and 5850
NC(=O)C(c1ccccc1)(c1ccc(F)cc1)c1ccc(F)cc1,z-score,[3],-0.117 (inactive)
same,z-score,[4],0.34 (inactive)
same,z-score,[5],-0.0437 (inactive)
same,z-score,[6],0.799 (inactive)
same,cell count,[3],6820
same,cell count,[4],6540
same,cell count,[5],6770
same,cell count,[6],6720
O=C1C(Nc2ccccc2)=CC(=O)c2ncccc21,z-score,,0.666 (inactive)
same,cell count,,3000
O=C(NNS(=O)(=O)c1ccccc1C(F)(F)F)c1cc2cc(Cl)ccc2o1,z-score,[3],-0.12 (inactive)
same,z-score,[4],-0.121 (inactive)
same,z-score,[5],-0.307 (inactive)
same,z-score,[6],-0.0108 (inactive)
same,cell count,[3],7080
same,cell count,[4],6790
same,cell count,[5],7310
same,cell count,[6],6850
CC=C(C)C(=O)OC1C(C)=C[C@]23C(=O)C(C=C(CO)C(O)[C@]12O)C1C(CC3C)C1(C)C (some centres undefined),z-score,[3],1.37 (inactive)
same,z-score,[4],1.94 (inactive)
same,z-score,[5],1.83 (inactive)
same,z-score,[6],1.83 (inactive)
same,cell count,[3],6280
same,cell count,[4],6170
same,cell count,[5],6240
same,cell count,[6],5670
